From PubChem
M1 agonist – M1 muscarinic receptor agonism. CHO-M1 cells, Fluo-4 calcium fluorescence, agonist mode; hits give high values. B-score at 10 µM. 3% of 64,000 active;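 active means fluorescence rise, raw or as B-score row- and column-corrected plate score, outside the 99.7% band of its plate's samples, either direction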
A340 absorber – compound absorbs light at 340 nm | compound absorbance at 340 nm, fold over control | fold change at 10 µM | 65,000 tested, under 10 active;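 active means at 10 µM dose, initial 340 nm absorbance at least 2 fold that of control wells; inactive means change under 2 fold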;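 further: initial absorbance extrapolated from kinetic A340 decline of NADH oxidation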
mHtt clearance – mutant huntingtin protein clearance; HeLa Exon1htt(103Q)mCFP, aggregate imaging; zero = plate's median compound well; inhibition, % at 1.5 µM; 0.42% of 47,000 active; AID 853;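 active means inhibition of aggregate fluorescence above about 70%, also judged a hit by eye on the cell image, limit read from the data, passing the limit was not always enough; inconclusive means no rule stated for this call; inactive means not judged a hit on image review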;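 further: cells exposed to compound for three days before fixation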
Autofluor 339 – intrinsic fluorescence of library compounds, ex339/em460 – biochemical, MLSMR library, data from DPM-DC assay, artefact control, profiling panel; compound autofluorescence, ex339/em460 nm, NADH buffer; hits give high values; 1 = no-compound wells, NADH background; fluorescence fold increase at 10 µM; AID 709; 5.5% of 65,000 active;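 active means at 10 µM, mean starting fluorescence two-fold or more over control wells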;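 further: signal is the first read of a kinetic run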
M1 antag – antagonists of rat M1 muscarinic receptor; 3.4% of 64,000 active; B-score at 10 µM; P08482; CHO-M1 cells, Fluo-4 calcium, ACh EC80 antagonist mode; hits give low values;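 active means calcium fluorescence response, raw or row-and-column corrected B-score, differing from the plate sample mean either way at a set confidence level, mostly lower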
Target sequence (P08482 whole entry, looked up): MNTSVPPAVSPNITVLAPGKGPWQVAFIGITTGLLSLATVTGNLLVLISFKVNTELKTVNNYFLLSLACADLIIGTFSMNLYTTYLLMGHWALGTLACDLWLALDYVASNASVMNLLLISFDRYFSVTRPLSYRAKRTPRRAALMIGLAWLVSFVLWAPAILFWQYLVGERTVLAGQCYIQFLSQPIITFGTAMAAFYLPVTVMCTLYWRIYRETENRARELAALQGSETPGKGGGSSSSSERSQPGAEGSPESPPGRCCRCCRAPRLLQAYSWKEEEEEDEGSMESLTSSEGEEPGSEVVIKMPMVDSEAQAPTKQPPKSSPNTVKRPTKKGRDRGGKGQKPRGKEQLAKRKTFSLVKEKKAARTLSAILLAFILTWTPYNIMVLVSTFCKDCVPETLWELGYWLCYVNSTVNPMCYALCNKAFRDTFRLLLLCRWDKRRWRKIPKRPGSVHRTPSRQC
NADH enzymes – blocks coupling enzymes of NAD/NADH assays | coupled PK/LDH NADH assays, four targets | IC50, µM (series often up to 10 µM), inactives show at the top dose inhibition | AID 774 | 0.02% of 65,000 active;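 active means single-dose screening hits from any of four coupled enzyme assays that gave an IC50 when retested across doses; inconclusive means no clear call, values can overlap the other calls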;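 further: the DPM-DC format reads NADH fluorescence rather than 340 nm absorbance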
M1 ag confirm – confirmation of rat M1 muscarinic receptor agonists | shares compounds with M1 agonist | fluorescence change (max-min) at 10 µM | 19% of 1,700 active | CHO-M1 cells, Fluo-4 calcium fluorescence, agonist mode; actives lie on both sides;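 active means fluorescence change differs from the solvent-only DMSO control mean at a set confidence level in both duplicate runs; inconclusive means differs from solvent-only control mean in just one of two runs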;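 further: an EC20 dose of acetylcholine follows compound addition during the same imaging run; raw fluorescence intensity difference in instrument units with no normalization to controls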
M4 ag counter – activates rat M4 receptor in counter-screen for M1 agonists. CHO M4/Gqi5 cells, Fluo-4 calcium fluorescence, agonist mode; actives lie on both sides. fluorescence change (max-min) at 10 µM. 9% of 1,700 active. shares compounds with M1 agonist;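 active means fluorescence change differing from the plate's solvent-only control wells at 99.7% confidence in both duplicates, whether higher or lower; inconclusive means differs from solvent controls in only one of two duplicates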
* = called active by the depositor. An excerpt weighted towards active compounds, which were near 9.3% of everything screened.

For CC12CC(NC(=O)N1c1cccc(C(=O)NCc3ccc4c(c3)OCO4)c1)c1cc(Cl)ccc1O2 (configuration not stated) the results were M1 agonist 2.2*, A340 absorber 1, Autofluor 339 1.1, M1 antag -0.72, NADH enzymes 5%, M1 ag confirm inconclusive and M4 ag counter -50.
COC(=O)CSc1nnc(CNC(=O)c2ccco2)n1-c1ccc(F)cc1 was read as M1 agonist 4.4*, A340 absorber 1, mHtt clearance 14, Autofluor 339 1.1, M1 antag -0.13, NADH enzymes 3%, M1 ag confirm -12 and M4 ag counter inconclusive.
`Cc1cc2oc(=O)cc(CN3CCCCC3C)c2c(C)c1Cl` (configuration not stated) gave M1 agonist -0.47, A340 absorber 1, mHtt clearance 11, Autofluor 339 1.1, M1 antag 0.94 and NADH enzymes 6%.
Screening COCCn1nnnc1CN(CCc1ccccc1)Cc1cc2ccc(C)cc2[nH]c1=O returned M1 agonist -0.41, A340 absorber 1.1, Autofluor 339 1.1, M1 antag 0.12 and NADH enzymes 9%.
For Cc1cccc(N2CCN(C(=O)CCn3c(=S)[nH]c4cc5c(cc4c3=O)OCO5)CC2C)c1 (configuration not stated) the results were M1 agonist 2.5*, A340 absorber 1, mHtt clearance -102, Autofluor 339 1, M1 antag -0.17, NADH enzymes 5%, M1 ag confirm -6.2 and M4 ag counter -24.
Screening Nc1nnc(SCc2cccnc2)s1 returned M1 agonist -0.97, A340 absorber 1, mHtt clearance -79, Autofluor 339 1.1, M1 antag -0.32 and NADH enzymes 2%.
For CCC(=O)Nc1c(C(=O)Nc2cccc(OC)c2)oc2ccccc12 the results were M1 agonist 0.55, A340 absorber 1.1, mHtt clearance 14, Autofluor 339 1.3, M1 antag 0.12 and NADH enzymes 5%.
For Cc1oc(-c2ccc(Cl)cc2)nc1CN1CCCC(C(=O)N2CCN(C(=O)c3ccco3)CC2)C1 (configuration not stated) the results were M1 agonist 4*, A340 absorber 1, Autofluor 339 1.1, M1 antag -1.6, NADH enzymes 4%, M1 ag confirm -7.5 and M4 ag counter -44.
`COc1ccc(C2CC(=O)N3CN(c4ccc(C)c(Cl)c4)CSC3=C2C#N)cc1OC` (configuration not stated) gave M1 agonist 10*, A340 absorber 1.1, mHtt clearance -12, Autofluor 339 1.1, M1 antag 0.093, NADH enzymes 1%, M1 ag confirm inconclusive and M4 ag counter -29.
CCn1cc(C(=O)NCCCN2CCC(C)CC2)c2cc(OC)c(OC)cc2c1=O was read as M1 agonist 0.11, A340 absorber 1.1, Autofluor 339 1.1, M1 antag 0.2 and NADH enzymes 1%.
`COc1cccc(N2CCN(c3ncnc4c3cnn4-c3ccc(C)cc3C)CC2)c1` gave M1 agonist 9.7*, A340 absorber 1.1, mHtt clearance 64, Autofluor 339 1.1, M1 antag -1.2, NADH enzymes 6%, M1 ag confirm -12 and M4 ag counter -31.
Screening CC(C)COc1ccc(-c2nnc(-c3ccco3)o2)cc1 returned A340 absorber 0.96, Autofluor 339 1.6 and NADH enzymes 9%.
Screening COc1ccccc1-n1c(SCC(N)=O)nnc1-c1ccccc1 returned M1 agonist -1.4, A340 absorber 0.99, mHtt clearance 41, Autofluor 339 1, M1 antag -0.02 and NADH enzymes 3%.
Screening CC(C)Cc1cc(C(=O)NCCCN2CCOCC2)no1 returned M1 agonist 0.21, A340 absorber 1, Autofluor 339 1.1, M1 antag 0.2 and NADH enzymes 15%.
`CCCc1nc(SCC(=O)N2CCN(c3ccccc3)CC2)c2c(=O)n(C)c(=O)n(C)c2n1` gave M1 agonist 7.2*, A340 absorber 1, Autofluor 339 1.1, M1 antag -8.1*, NADH enzymes 2%, M1 ag confirm -10 and M4 ag counter -59.
CN(C)CCNC(=O)C12CC3(C)CC(C)(CC(C)(C3)C1)C2 was read as M1 agonist 3.3*, A340 absorber 1, Autofluor 339 1, M1 antag -0.94, NADH enzymes 3%, M1 ag confirm inconclusive and M4 ag counter -70.
Screening Cc1ccc(C)c(C(=O)CC2(O)C(=O)N(C)c3ccccc32)c1 (configuration not stated) returned M1 agonist -0.44, A340 absorber 0.98, mHtt clearance 36, Autofluor 339 1, M1 antag -0.59 and NADH enzymes 3%.
O=C(CN1CCCCC1)N1c2ccccc2CCc2ccccc21 was read as mHtt clearance 18.
`O=C(CCCn1c(=O)[nH]c2cc(Cl)ccc2c1=O)NCCCN1CCCC1=O` gave M1 agonist 0.45, A340 absorber 1, Autofluor 339 1, M1 antag -0.058 and NADH enzymes 2%.
Screening CCc1ccccc1N1CC(C(=O)O)CC1=O (configuration not stated) returned M1 agonist -1.4, A340 absorber 1, Autofluor 339 1.1, M1 antag -0.007 and NADH enzymes 0%.
`CCN=C1SC(C(=O)Nc2cccc(OCC)c2)CC(=O)N1CC` (configuration not stated) gave M1 agonist 7.6*, A340 absorber 0.99, Autofluor 339 1.1, M1 antag -0.41, NADH enzymes 3%, M1 ag confirm -18 and M4 ag counter -15.
COC(=O)c1cc(OC)c(OC)cc1NC(=O)C1CCC(=O)N1S(=O)(=O)c1ccc(C)cc1 (configuration not stated) was read as M1 agonist -2*, A340 absorber 1.1, Autofluor 339 1.2, M1 antag -0.042, NADH enzymes 6%, M1 ag confirm inconclusive and M4 ag counter -26.
For CCOc1ccc(C(C)=O)cc1CSc1nnc(-c2cccs2)n1CC1CCCO1 (configuration not stated) the results were M1 agonist -0.2, A340 absorber 0.99, mHtt clearance 7, Autofluor 339 1, M1 antag -0.33 and NADH enzymes 6%.
`Cc1cc(C)n(-c2ccc(C(=O)OCC(=O)c3ccc(Br)s3)cc2)n1` gave M1 agonist 0.18, A340 absorber 1, Autofluor 339 1.1, M1 antag -0.53 and NADH enzymes 7%.
`CN1C(=O)C(O)(CC(=O)c2cccnc2)c2ccccc21` (configuration not stated) gave A340 absorber 1, mHtt clearance -92, Autofluor 339 1.1 and NADH enzymes 1%.
